# Bioassay records: PubChem, National Center for Advancing Translational Sciences (NCATS)
# Hits are enriched below; roughly 11% of the tested compounds scored in any of these assays.
# IMPase Li inh = membrane-permeable IMPase blocker, potentiated with lithium; 210,000 tested, 0.35% active; CHO-M1 cells, IP1 TR-FRET (IP-One), carbachol + lithium; Potency, µM (titrated, usually from 59.4 µM), for inactives: at the top dose activity, negative = IMPase inhibition, usual class: inhibitors; active means well fitted inhibition curve with a large enough effect; inconclusive means small, poorly fitted or top-dose-only effect; inactive means no such curve, though single readings can be large or run the other way;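 further: IP1 builds up when IMPase is blocked and the TR-FRET signal falls; potency means the concentration at half of the fitted maximal effect; plate controls were basal vehicle for no effect and high inhibitor control for full effect; nearly all actives have a fitted effect of over 50% in size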
#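 Concentration–response in CHO-M1 cells, lithium-potentiated; 30 min at 37C. IP1 detected by competitive TR-FRET after 10 min lysis at RT. Hill-fitted AC50.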
# ALDH1A1 inh = ALDH1A1 (human) enzyme inhibition. Purified ALDH1A1, NADH fluorescence, propionaldehyde substrate. Potency, µM (highest dose often 75.3 µM), inactives show at the highest dose activity, negative = inhibition, most hits filed as inhibitors. 220,000 tested, 7.3% active. AID 1030;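 further: potency means the concentration at half of the fitted maximal effect; plate controls were no enzyme wells and a reference inhibitor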
# Target sequence (P00352 whole entry, looked up): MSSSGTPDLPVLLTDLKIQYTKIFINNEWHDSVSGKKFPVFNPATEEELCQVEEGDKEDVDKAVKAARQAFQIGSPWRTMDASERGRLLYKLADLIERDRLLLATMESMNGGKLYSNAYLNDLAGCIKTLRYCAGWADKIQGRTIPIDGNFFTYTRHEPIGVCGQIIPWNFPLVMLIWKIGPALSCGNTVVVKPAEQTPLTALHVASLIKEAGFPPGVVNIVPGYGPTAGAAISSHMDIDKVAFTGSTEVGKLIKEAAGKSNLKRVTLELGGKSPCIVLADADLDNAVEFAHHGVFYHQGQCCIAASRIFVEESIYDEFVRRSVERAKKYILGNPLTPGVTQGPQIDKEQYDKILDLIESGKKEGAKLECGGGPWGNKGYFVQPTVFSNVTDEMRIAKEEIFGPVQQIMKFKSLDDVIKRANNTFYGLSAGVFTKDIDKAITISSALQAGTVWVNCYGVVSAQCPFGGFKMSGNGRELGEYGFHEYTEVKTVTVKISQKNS
# PNC inhibitor = perinucleolar compartment assembly inhibition; 140,000 tested, 3.1% active; AID 2417; activity change (PNC), negative = inhibition, % at 10 µM; PC3M PTB-GFP, PNC prevalence imaging, 16 h; stronger effect = lower value;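 active means readout at or below -70, meaning at least 70% loss of cells showing the perinucleolar compartment, a nuclear body marking cancer cells; inconclusive means readout between -30 and a set limit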;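 further: plate controls were DMSO wells for no effect and camptothecin positive control wells for full effect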
#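 Read-out is percentage of cells bearing a perinucleolar compartment, from automated 20x imaging of fixed, Hoechst-stained PC3M PTB-GFP cells. Cells were seeded 4 h, then exposed 16 h to compound (23 nl of library stock) in duplicate plates.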
# IMPase inh = IMPase inhibition in cells | P97697 | CHO-M1 cells, IP1 accumulation, HTRF TR-FRET ratio | inhibition (IP1 accumulation), % at 46.1 µM | 120,000 tested, under 10 active; active means well fitted curve in the direction sought with a large enough effect in the signal ratio, not every such curve was filed as active; inconclusive means small, poorly fitted or top-dose-only effect, or a change in a side signal; inactive means no such curve, though single readings can be large or run the other way; the % refers to the signal ratio;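 further: cells stimulated with carbachol in lithium chloride buffer; plate controls were DMSO basal wells for no effect and reference inhibitor wells for full effect; higher means more IMPase inhibition seen as more IP1 and lower FRET ratio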
#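 Measured: the HTRF emission ratio (665/620 nm) plus the 620 nm donor channel, each fitted to the Hill equation to give AC50. Cells were CHO-M1 given compounds up to 46 uM and a 30 min carbachol stimulation at 37C.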
# HPGD block = HPGD (human) dehydrogenase inhibition | P15428 | purified HPGD, NADH fluorescence kinetic, PGE2 substrate | Potency, µM, without a hit: at the highest dose activity change, negative = inhibition, actives largely listed as inhibitors | 150,000 tested, 4.3% active | AID 894; further: potency means the concentration at half of the fitted maximal effect
# Target sequence (P15428 whole entry, looked up): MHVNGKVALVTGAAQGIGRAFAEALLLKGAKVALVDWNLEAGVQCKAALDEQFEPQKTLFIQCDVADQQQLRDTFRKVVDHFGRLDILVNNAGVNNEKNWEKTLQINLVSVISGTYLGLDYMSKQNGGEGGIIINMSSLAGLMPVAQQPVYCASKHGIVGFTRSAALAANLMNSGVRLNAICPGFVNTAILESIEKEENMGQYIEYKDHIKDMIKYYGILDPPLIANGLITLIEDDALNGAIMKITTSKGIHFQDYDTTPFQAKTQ
#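 20 nM HPGD preincubated 15 min at room temperature with compound in 50 mM Tris-HCl pH 8, 0.01% Tween 20. Started with 1 mM NAD+ and 30 uM prostaglandin E2; NADH fluorescence (360/450 nm) read 5 times over 30-s intervals, last minus first.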
# An asterisk follows results filed as active; u = inconclusive; x = not tested or not shown; [ ] = dose if it differs, or a comment. Unless noted, the call rests on the fitted dose curve; in most records, active means well fitted inhibition curve with a large enough effect (not every such curve was filed as active); inconclusive means small, poorly fitted or top-dose-only effect, or another doubt; inactive means no such curve, though single readings can be large or run the other way. Unless noted, on the % scale 0 is the no-effect control and ±100 the full control effect.
SMILES,IMPase Li inh,ALDH1A1 inh,PNC inhibitor,IMPase inh,HPGD block
Cc1ccccc1-c1ccc2ncnc(N3CCOCC3)c2c1,14%,22µM*,x,x,x
CC(=O)[C@@]1(N=Nc2ccc(S(N)(=O)=O)cc2)CCOC1=O,10%,u,x,x,-9%
CC(=O)c1cccc(OCC(=O)c2cc(C)n(-c3cc(C)on3)c2C)c1,3%[38.3 µM],7%,u,2,-19%
O=C1C2C3C=CC(C4CC34)C2C(=O)N1Cc1ccco1 (configuration not stated),-2%,22µM*,84,x,-1%
O=C(NC(c1ccccc1)c1ccccc1)C1CCCN(S(=O)(=O)c2cnc[nH]2)C1 (configuration not stated),-3%[38.3 µM],1%,20,0,0%
COc1ccc(CNc2cc(-c3ccccc3C)ncn2)c(OC)c1,25%,-13%,x,x,x
CCc1ccc(C(=O)CN(C#N)c2nc(C)cc(C)n2)cc1,11%[38.3 µM],-6%,55,15,-11%
COc1cccc(S(=O)(=O)NCc2ccc(C(=O)NCc3ccco3)cc2)c1,-3%[38.3 µM],14µM*,u,0,-11%
COc1ccccc1CNC(=O)C1CC(=O)N(c2ccc(C)c(C)c2)C1 (configuration not stated),22%[38.3 µM],6.3µM*,-81*,-6,-1%
CN(C)c1ccc(/C=N/OC(=O)Nc2ccccc2Cl)cc1,8%,-12%,x,x,x
CCOC(=O)CSc1nc(-c2ccccc2)nc2ccc(F)cc12,10µM*,u,-24,u,-26%
COc1cc(OC)c2c(=O)c(-c3ccccc3)coc2c1,1%,u,x,x,u
O=C(CSc1nnc(-c2cccnc2)n1C1CCCCC1)NC1CCCC1,-11%,-5%,-16,0,22µM*
FC(F)(F)c1cccc(NC(=S)NC(c2ccccc2)c2ccccc2)c1,22%,-2%,-27,1,-4%
COCCCNC(=O)Cn1c(=O)n(CC(=O)NCCc2ccc(OC)c(OC)c2)c(=O)c2sccc21,0%,-13%,x,x,x
CC(c1ccccc1)n1c(Cn2ncc3ccccc3c2=O)n[nH]c1=S (configuration not stated),7%,-11%,x,x,x
COc1ccc(-n2c(Cc3cccn3C)nnc2SCC(=O)Nc2ccccc2F)cc1,5%,16µM*,-108*,5,1%
Cc1ccccc1CC1(CO)CCCN(C(=O)c2ccc3ncccc3c2)C1 (configuration not stated),16%,u,x,x,x
CCNc1ncc2ncc(=O)n(CCOC)c2n1,-8%,u,x,x,x
CCOCCCNC(=O)/C(C#N)=C/c1ccc(Cl)c([N+](=O)[O-])c1,u,10µM*,x,x,x
Cc1noc(C)c1-c1cc(NCCN2CCOCC2)ncn1,9%,20µM*,x,x,x
Cc1ccc(/C=C(/C#N)C(=O)NC(C)c2ccccc2)o1 (configuration not stated),-2%,14µM*,3,x,-20%
O=C1NN(c2ccc(Cl)c(Cl)c2)C(=O)/C1=C/c1cccc(OC(=O)c2cccs2)c1,28%[38.3 µM],u,6,-1,10µM*
COC(=O)C1=C(C)C(c2ccc(OC)cc2)NC(=S)N1 (configuration not stated),-10%[38.3 µM],8.9µM*,0,7,-12%
CCOC(=O)C1C(=O)NC(SCC(=O)OC)=C(C#N)C1c1ccccc1OCC (configuration not stated),-9%[38.3 µM],14%,0,-11,-8%
SMILES,IMPase Li inh,ALDH1A1 inh,PNC inhibitor,IMPase inh,HPGD block
COc1ccc(C(=O)NCCn2cc(SCC(=O)NCc3ccco3)c3ccccc32)cc1,6%[38.3 µM],25µM*,-2,0,-17%
CCc1ccccc1NC(=O)C(=O)NCCCN1CCOCC1,x,x,x,1,x
COc1cc(/C=C2\SC(c3ccc(C)cc3)=NC2=O)cc(OC)c1OC,-2%,u,12,4,u
Cc1ccc(CSCCNC(=O)c2ccc(NS(C)(=O)=O)cc2)cc1,6%,6%,x,x,x
O=C(O)COc1ccccc1/C=C1\SC(=S)N(/N=C/c2ccccc2O)C1=O,-5%,u,-13,x,8.9µM*
Cc1nc(SCC(=O)NCc2ccco2)c2c3c(sc2n1)CCCC3,u,10µM*,u,9,14µM*
CCCCCCCCCCCCCCCC(=O)NCCO,4%,1%,x,-5,-7%
N#C/C(=C\c1ccc(OCc2ccc(C(=O)O)cc2)cc1)C(=O)N1CCOCC1,-5%,-2%,u,x,14µM*
Cn1c(SCc2ccc(Cl)cc2)nnc1C1CC1,10%,12µM*,x,x,x
CCOc1cccc(OCCCCN2CCOCC2)c1,9%[38.3 µM],u,16,11,2%
Cn1cccc1Cc1nnc(SCC(=O)NCc2ccco2)n1-c1ccc(F)cc1,6%,13µM*,34,-3,-5%
Cn1cccc1C(=O)C(=O)Nc1cc(Cl)cc(Cl)c1,14µM*,u,u,13,u
CCN1C(=O)c2cccc3c(S(=O)(=O)Nc4ccccc4OC)ccc1c23,24%[38.3 µM],4.5µM*,68,9,-9%
O=C(/C=C/c1ccco1)NC(=S)Nc1ccccc1N1CCOCC1,19%[38.3 µM],u,-109*,4,-24%
O=C(c1ccc(S(=O)(=O)Cc2ccccc2F)c([N+](=O)[O-])c1)N1CCCC1,-2%,u,x,x,x
O=C(c1ccc(Cc2nc3ccccc3[nH]2)cc1)N1CCCCC1,x,-7%,x,x,16µM*
CCOC(=O)c1ccc(NC(=O)CCc2ccc(C)o2)cc1,-5%[38.3 µM],u,85,5,-19%
Cc1ccccc1-n1nnnc1Sc1nnnn1-c1ccccc1,22%[38.3 µM],25µM*,0,6,-1%
C=C(C)Cn1c(SCC(=O)Nc2cccc(Cl)c2)nc2sc3c(c2c1=O)CCCC3,x,x,x,-18,x
O=C(Nc1cccc(F)c1)C1CCN(C(=O)c2ccccc2Cl)CC1,28%[38.3 µM],-9%,u,0,-2%
O=C(CSc1ncn[nH]1)Nc1cc(S(=O)(=O)N2CCCC2)ccc1Cl,7%,16µM*,x,x,x
COc1ccc(NC(=O)Cc2ccc(C)cc2)c([N+](=O)[O-])c1,-8%,-6%,20,x,-3%
COc1cnn(-c2cc(Oc3ccc(C)cc3)ncn2)c(=O)c1Cl,26%[38.3 µM],13µM*,1,7,-6%
C=CCCCCCCCCCCCC(O)CC(O)CO (configuration not stated) (tested in a mixture with another compound),-10%,5%,x,x,-2%
COC(=O)NC(/C=C/c1ccco1)[C@@]1(C(=O)OC)CCCC1=O (some centres not stated),x,-9%[13.5 µM],x,x,x
CCCC/C=C/C(NC(=O)C(C)(C)C)c1ccccc1 (configuration not stated),-5%,4%,x,x,-1%
